Data as given in the supplement of paper PMC7726561.
Whole data set: some 1,400 sequences, median “thermal melting temperature (Tm) of peptide-HLA complex” near 60, cut for the lowest 2% near 45. The sample as a whole holds a higher share of the lowest values than the screen did.

These sequences were tested against HLA-B*07:02 (assay: thermal melting temperature (Tm) of peptide-HLA complex; higher = more thermostable pHLA complex). Conditions: C1R-B*07:02.
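Note: lysates heated 10 min at 37–73 °C, complexes pulled down with pan-HLA I antibody, peptide signal by DIA-MS relative to 37 °C, Tm where half the complex is unfolded.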

Sequence | thermal melting temperature [°C]
VPEVTKPSL | 57.6
KPHLPSVTYL | 60.8
SPRPALPALL | 60.2
SPRGAGYLF | 63
GPRSSLRVL | 58.9
MPKVKTIEL | 56.4
NPRLNILDTL | 51.2
GVRPFGVSL | 57.4
YPKRPLLGL | 61.3
GPRNVLLFL | 55.1
APKSPSSEWL | 51.9
APAPRPSL | 58.1
FPQHTIASL | 58.7
LPSKPSSTL | 58.1
IPDHFRPPL | 60.4
SPASRSISLL | 57.1
SPAEPSVYATL | 62.8
SPHPGLLL | 61
IPKLPAVSF | 63.1
IPSSHPVSL | 56.2

Sequence | thermal melting temperature [°C]
HPISSEELLSL | 58.6
LPRTIFPTSTI | 62.8
FPNIPGKSL | 62
APAGLPRETL | 58.1
QPVAGRPSL | 55.8
QPNLKLLAM | 62.9
IFSEVPVQL | 42.1
FPHLREEIL | 51.6
MPARWLTHL | 55
LPAPKGPAL | 57.9
APILRARLLPL | 47.3
VPMPLPTVL | 62.6
QPASFAVSL | 62.8
YIDEGRLVL | 51.6
KPFDQTTISL | 61.3
DPMKARVVL | 49.3
SPVLRNFTF | 41.7
RPAEVGGMQL | 59.1
RPLPGALGV | 59
RPISVIGGVSL | 62.3

Sequence | thermal melting temperature [°C]
RPIESPGGSVL | 45.3
GPIYPGHGM | 59.2
IPIGGGTSV | 41.6
APDKHHITPLL | 43.7
VIRELSRAL | 45.3
SPRFPAQYL | 62.6
APRSVAVSSI | 59.4
NVKKVSLEL | 44.3
NVRPPNTAL | 56.8
KPNHTLVLL | 59.2
HPREPLPPIQ | 51.3
APREHPFVL | 61
HPREPALGP | 55.3
LPGLRDLVL | 61.7
SPRVQFQSL | 61.7
RPAPLVQQL | 58.3
RPVLWVGV | 60.8
SPLVSRLTL | 61.4
IPRPEVQAL | 54.1
